PubChem BioAssay (NCI)
This is part of a sample that, as a whole, favours compounds with a hit. Of some 79,000 tested, about 15% had one in any assay. Active and inactive are the calls of the source. Cut-off read from the data, not from the text of the source: active = growth inhibition above about 70%; inactive = the rest.

How the values were obtained:
[1] = NCI Yeast Anticancer Drug Screen. Data for the rad52 strain (AID 147);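 note: 0% = growth of vehicle-treated control cultures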; conditions: S. cerevisiae rad52 mutant growth inhibition, stronger effect = higher value
How it was run: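 The repair-mutant yeast strain was incubated with compounds, then growth was read and inhibition derived relative to vehicle.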

[2] = NCI Yeast Anticancer Drug Screen. Data for the wt1 strain (AID 149);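 note: 0% = growth of vehicle-treated wt1 cultures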; conditions: S. cerevisiae wt1 strain (SPY 50644) growth inhibition, stronger effect = higher value
How it was run: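 wt1 strain grown with compound or vehicle; inhibition taken from the growth difference.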

[3] = NCI Yeast Anticancer Drug Screen. Data for the rad50EPP+ strain (AID 151);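 note: 0% = growth of vehicle-treated control cultures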; conditions: S. cerevisiae rad50 mutant strain, stronger effect = higher value
How it was run: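 Vehicle-normalised growth inhibition; rad50EPP+ yeast strain, altered in DNA damage repair, compound-treated.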

[4] = NCI Yeast Anticancer Drug Screen. Data for the mgt1 strain (AID 153); conditions: S. cerevisiae mgt1 mutant growth inhibition, stronger effect = higher value
How it was run: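 Vehicle-normalized growth inhibition is determined in mgt1 yeast, a strain selected for a defined alteration in DNA repair or cell cycle control.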

[5] = NCI Yeast Anticancer Drug Screen. Data for the rad50 strain (AID 155);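 note: 0% = growth of vehicle-only cultures of the same strain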; conditions: S. cerevisiae rad50 strain growth inhibition, stronger effect = higher value
How it was run: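 DNA repair mutant yeast, compound exposure, growth read-out; inhibition is taken relative to vehicle.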

[6] = NCI Yeast Anticancer Drug Screen. Data for the mec2-1 strain (AID 157); conditions: S. cerevisiae mec2-1 strain, stronger effect = higher value
How it was run: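 Mutant yeast (mec2-1) grown with compound; growth inhibition relative to vehicle control reported.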

[7] = NCI Yeast Anticancer Drug Screen. Data for the rad14 strain (AID 159);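 note: 0% = growth of vehicle-treated control cultures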; conditions: S. cerevisiae rad14 strain growth inhibition, stronger effect = higher value
How it was run: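 DNA repair-defective yeast, compound-exposed; % growth inhibition derived by comparison with vehicle-treated controls.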

[8] = NCI Yeast Anticancer Drug Screen. Data for the sgs1 mgt1 strain (AID 161);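 note: 0% = growth of cultures given vehicle only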; conditions: S. cerevisiae sgs1 mgt1 strain, stronger effect = higher value
How it was run: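 Yeast cells carrying a defined DNA-repair defect were exposed to test compounds. Growth inhibition was measured relative to vehicle-treated controls.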

[9] = NCI Yeast Anticancer Drug Screen. Data for the CLN2oe strain (AID 163);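 note: 0% = growth of vehicle-only control cultures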; conditions: S. cerevisiae CLN2oe strain, stronger effect = higher value
How it was run: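 Compounds are applied to yeast harbouring a defined cell-cycle control change; reduced growth compared with vehicle-treated controls gives the value.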

[10] = NCI Yeast Anticancer Drug Screen. Data for the cln2 rad14 strain (AID 165);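 note: 0% = growth equal to vehicle treated cultures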; conditions: S. cerevisiae cln2 rad14 strain, stronger effect = higher value
How it was run: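 Readout is yeast growth inhibition versus vehicle-treated controls, using a strain with cln2 and rad14 alterations exposed to compound.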

[11] = NCI Yeast Anticancer Drug Screen. Data for the bub3 strain (AID 167); conditions: S. cerevisiae bub3 mutant strain, stronger effect = higher value
How it was run: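 In this screen, a yeast mutant lacking normal mitotic checkpoint function is challenged with compound. Relative growth versus vehicle gives the inhibition value.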

[12] = NCI Yeast Anticancer Drug Screen. Data for the wt2 strain (AID 169);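 note: 0% = growth of vehicle-treated yeast cultures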; conditions: S. cerevisiae wt2 strain growth inhibition, stronger effect = higher value
How it was run: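 Against vehicle-treated controls, the growth of yeast exposed to each compound was compared, and the inhibition was recorded.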

[13] = NCI Yeast Anticancer Drug Screen. Data for the mlh1 strain (AID 171);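 note: 0% = growth of vehicle-treated control cultures of the same strain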; conditions: S. cerevisiae mlh1 strain growth inhibition, stronger effect = higher value
How it was run: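 Measured: yeast growth. Reference: vehicle-treated controls. Organism: strain with a defined alteration affecting DNA damage repair or cell cycle control, treated with compound.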

[14] = NCI Yeast Anticancer Drug Screen. Data for the sgs1 strain (AID 173);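 note: 0% = growth of vehicle-only control cultures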; conditions: S. cerevisiae sgs1 mutant, stronger effect = higher value
How it was run: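 Each compound was added to cultures of the altered yeast strain. Growth was recorded, and inhibition was derived by comparison with vehicle controls.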

[15] = NCI Yeast Anticancer Drug Screen. Data for the mlh1 rad18 strain (AID 175); conditions: S. cerevisiae mlh1 rad18 strain growth inhibition, stronger effect = higher value
How it was run: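 Genetically defined yeast (DNA repair-deficient) exposed to compounds; growth inhibition determined relative to vehicle.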

[16] = NCI Yeast Anticancer Drug Screen. Data for the rad18 strain (AID 177); conditions: S. cerevisiae rad18 mutant growth inhibition, stronger effect = higher value
How it was run: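 Vehicle-treated cultures served as the baseline for scoring compound-induced growth inhibition in DNA-repair-mutant yeast.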

[17] = at 5.0 µM (retest, dose inferred, filed as 0.5)
[18] = at 50.0 µM (retest, dose inferred, filed as 5.0)

Measured: growth inhibition

COc1cccc2c1C(=O)c1c(O)c3c(c(O)c1C2=O)C[C@@](O)(C(C)=O)C[C@@H]3OC1CC(N)C(OC2CC(O)C(O)C(C)O2)C(C)O1 (stereo partly drawn)
active: [5]; [18] 83% | [5]; at 50.0 µM 76.8% | [10]; [18] 78%
inactive: [1]; at 1.2 µM 16% | [1]; at 3.7 µM 12% | [1]; at 11.0 µM 15% | [1]; at 33.0 µM 27% | [1]; at 100.0 µM 59% | [2]; at 1.2 µM -26% | [2]; at 3.7 µM -25% | [2]; at 11.0 µM -7% | [2]; at 33.0 µM -15% | [2]; at 100.0 µM -2% | [3]; at 1.2 µM 11% | [3]; at 3.7 µM 8% | [3]; at 11.0 µM 10% | [3]; at 33.0 µM 18% | [3]; at 100.0 µM 38% | [4]; at 1.2 µM -22% | [4]; at 3.7 µM -22% | [4]; at 11.0 µM -18% | [4]; at 33.0 µM -14% | [4]; at 100.0 µM -17% | [5]; at 1.2 µM 1% | [5]; at 3.7 µM 10% | [5]; [17] 36% | [5]; at 11.0 µM 17% | [5]; at 33.0 µM 28% | [5]; at 100.0 µM 59% | [6]; at 1.2 µM -25% | [6]; at 3.7 µM -20% | [6]; [17] 5% | [6]; at 11.0 µM -24% | [6]; at 33.0 µM -17% | [6]; [18] 33% | [6]; at 50.0 µM 49.1% | [6]; at 100.0 µM -8% | [7]; at 1.2 µM -10% | [7]; at 3.7 µM -11% | [7]; at 11.0 µM -9% | [7]; at 33.0 µM -1% | [7]; at 100.0 µM 15% | [8]; [17] 14% | [8]; [18] 44% | [8]; at 50.0 µM 39.8% | [9]; at 1.2 µM -14% | [9]; at 3.7 µM -10% | [9]; at 11.0 µM -12% | [9]; at 33.0 µM -6% | [9]; at 100.0 µM 6% | [10]; [17] 19% | [10]; at 50.0 µM 57.8% | [11]; at 1.2 µM -30% | [11]; at 3.7 µM -26% | [11]; [17] 4% | [11]; at 11.0 µM -31% | [11]; at 33.0 µM -23% | [11]; [18] 37% | [11]; at 50.0 µM 42.4% | [11]; at 100.0 µM -6% | [12]; at 1.2 µM -57% | [12]; at 3.7 µM -65% | [12]; at 11.0 µM -54% | [12]; at 33.0 µM -28% | [12]; at 100.0 µM 2% | [13]; at 1.2 µM -25% | [13]; at 3.7 µM -15% | [13]; at 11.0 µM -17% | [13]; at 33.0 µM -6% | [13]; at 100.0 µM -3% | [14]; at 1.2 µM -2% | [14]; at 3.7 µM -4% | [14]; at 11.0 µM -11% | [14]; at 33.0 µM -8% | [14]; at 100.0 µM 0% | [15]; [17] 18% | [15]; [18] 48% | [15]; at 50.0 µM 51.3% | [16]; at 1.2 µM -8% | [16]; at 3.7 µM -17% | [16]; at 11.0 µM -32% | [16]; at 33.0 µM -21% | [16]; at 100.0 µM -2%

CCC1(O)C(=O)OCc2c1cc1n(c2=O)Cc2cc3ccccc3nc2-1 (stereo not drawn)
active: [1]; at 1.2 µM 73% | [1]; at 3.7 µM 92% | [1]; at 11.0 µM 95% | [1]; at 33.0 µM 94% | [1]; at 100.0 µM 95% | [3]; at 11.0 µM 70% | [3]; at 33.0 µM 75% | [3]; at 100.0 µM 86% | [5]; at 1.2 µM 74% | [5]; at 3.7 µM 91% | [5]; [17] 94% | [5]; at 11.0 µM 95% | [5]; at 33.0 µM 94% | [5]; [18] 96% | [5]; at 50.0 µM 86.2% | [5]; at 100.0 µM 94% | [6]; [18] 89% | [6]; at 50.0 µM 77.2% | [6]; at 100.0 µM 82%
inactive: [2]; at 1.2 µM -3% | [2]; at 3.7 µM 28% | [2]; at 11.0 µM 15% | [2]; at 33.0 µM 5% | [2]; at 100.0 µM 13% | [3]; at 1.2 µM 29% | [3]; at 3.7 µM 54% | [4]; at 1.2 µM -11% | [4]; at 3.7 µM -3% | [4]; at 11.0 µM -4% | [4]; at 33.0 µM -3% | [4]; at 100.0 µM 10% | [6]; at 1.2 µM -9% | [6]; at 3.7 µM -2% | [6]; [17] 21% | [6]; at 11.0 µM 23% | [6]; at 33.0 µM 36% | [7]; at 1.2 µM -4% | [7]; at 3.7 µM 7% | [7]; at 11.0 µM 5% | [7]; at 33.0 µM 12% | [7]; at 100.0 µM 24% | [8]; [17] 23% | [8]; [18] 56% | [8]; at 50.0 µM 47.5% | [9]; at 1.2 µM 12% | [9]; at 3.7 µM 26% | [9]; at 11.0 µM 33% | [9]; at 33.0 µM 18% | [9]; at 100.0 µM 41% | [10]; [17] 6% | [10]; [18] 27% | [10]; at 50.0 µM 19.3% | [11]; at 1.2 µM -14% | [11]; at 3.7 µM 9% | [11]; [17] 12% | [11]; at 11.0 µM -3% | [11]; at 33.0 µM 1% | [11]; [18] 27% | [11]; at 50.0 µM -24.9% | [11]; at 100.0 µM 10%
